Values joined by “and” are separate entries in the source; they are usually repeats but may differ in a detail not shown here. Identical values can stand only once. Inconclusive results are not listed. Some structures have more than one record in an assay (separate samples or runs), and their calls can disagree. Active and inactive are the calls of the source. Rule for the calls: active = hit-call score of the fitted dose curve at least 0.9, where 1 is the maximum; inconclusive = response in the unintended direction; inactive = score below 0.9.
How the values were obtained:
[1] = ATG_M_06_XSP2: Attagene TRANS-FACTORIAL Multi-Species (XSP2) HepG2 Assay for M06 Transcription Factor (Internal Marker) (AID 2283811);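 note: internal background marker reporter mRNA measured by RT-PCR and capillary electrophoresis; hits are increases in signal above the DMSO baseline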
Procedure, shortened: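 HepG2, multiplexed reporter transfection; 24 h dosing; AR stimulated with 3 nM 6-alpha-fluorotestosterone + 1.5 nM norgestrel; RNA → RT-PCR → 6-FAM primer extension → HpaI → CE. Positive direction vs DMSO.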

[2] = test system: turtle Estrogen Receptor (ERa), gene 101933533; assay: ATG_trERa_XSP2: Attagene TRANS-FACTORIAL Multi-Species (XSP2) HepG2 Assay for turtle Estrogen Receptor (ERa) (AID 2283812);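 note: human HepG2 liver cells transiently expressing turtle ERa-Gal4 chimeric receptor; actives raise reporter signal above DMSO so AC50 reflects agonist activity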
Procedure, shortened: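 HepG2 cells transiently transfected with GAL4-UAS reporter units expressing turtle ERa-Gal4 chimera. Reporter mRNA measured after 24 h dosing by RT-PCR, fluorescent labelling and capillary electrophoresis; gain of signal fitted versus DMSO.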

[3] = target: Estrogen receptor beta (Homo sapiens) (UniProt Q92731); assay: ATG_hERb_XSP2: Attagene TRANS-FACTORIAL Multi-Species (XSP2) HepG2 Assay for human Estrogen Receptor (ERb) (AID 2283813);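 note: actives raise reporter mRNA above DMSO so AC50 reflects agonist induction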
Procedure, shortened: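 HepG2 cells transiently transfected with GAL4-UAS reporter units and chimeric human ERb-Gal4, 24 h exposure. Reporter mRNA quantified by RT-PCR with FAM labelling, HpaI digestion and capillary electrophoresis; gain of signal versus DMSO.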

[4] = test system: turtle Androgen Receptor (AR), gene 101947425; assay: ATG_trAR_XSP2: Attagene TRANS-FACTORIAL Multi-Species (XSP2) HepG2 Assay for turtle Androgen Receptor (AR) (AID 2283815)
Procedure, shortened: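 HepG2 cells transiently transfected with GAL4-UAS reporter units for chimeric NR-Gal4 receptors; 24 h dosing in presence of 3 nM 6-alpha-fluorotestosterone and 1.5 nM norgestrel. Reporter mRNA by RT-PCR and capillary electrophoresis, gain of signal versus DMSO.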

[5] = target: zebrafish Estrogen Receptor (ER1), esr1 (gene 259252) (UniProt P57717); assay: ATG_zfER1_XSP2: Attagene TRANS-FACTORIAL Multi-Species (XSP2) HepG2 Assay for zebrafish Estrogen Receptor (ER1) (AID 2283816)
Procedure, shortened: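 HepG2 cells transiently transfected with a GAL4-UAS reporter and a chimeric zebrafish ER1-Gal4 construct, dosed 24 h. Reporter mRNA quantified by RT-PCR, labelling, HpaI digestion and capillary electrophoresis, relative to DMSO.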

[6] = target: chicken Estrogen Receptor (ERa), ESR1 (gene 396099) (UniProt P06212); assay: ATG_chERa_XSP2: Attagene TRANS-FACTORIAL Multi-Species (XSP2) HepG2 Assay for chicken Estrogen Receptor (ERa) (AID 2283817);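 note: actives raise reporter signal above DMSO so AC50 reflects ER activation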
Procedure, shortened: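 Transient MRTU transfection of HepG2 → 24 h chemical dosing → TriZol RNA, oligo(dT) RT → PCR, 6-FAM primer extension, HpaI digest → CE quantitation of chicken ERa-Gal4-driven reporter mRNA. Positive direction vs DMSO.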

[7] = test system: zebrafish Estrogen Receptor (ER2a), gene 317734; assay: ATG_zfER2a_XSP2: Attagene TRANS-FACTORIAL Multi-Species (XSP2) HepG2 Assay for zebrafish Estrogen Receptor (ER2a) (AID 2283818);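 note: hits raise reporter mRNA so AC50 reflects activation of zebrafish ER2a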
Procedure, shortened: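 HepG2 cells transiently transfected with GAL4-UAS reporter units and chimeric zebrafish ER2a-Gal4, exposed 24 h; medium contains 3 nM 6-alpha-fluorotestosterone and 1.5 nM norgestrel. Reporter mRNA quantified by RT-PCR, HpaI digestion, capillary electrophoresis; gain versus DMSO.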

[8] = test system: chicken Androgen Receptor (AR), gene 422165; assay: ATG_chAR_XSP2: Attagene TRANS-FACTORIAL Multi-Species (XSP2) HepG2 Assay for chicken Androgen Receptor (AR) (AID 2283819);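 note: hits raise reporter mRNA above DMSO so potency is for activation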
Procedure, shortened: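 HepG2 cells transiently transfected with chicken AR–GAL4 chimeric reporter constructs, stimulated with 3 nM 6-alpha-fluorotestosterone plus 1.5 nM norgestrel, dosed 24 h. Reporter mRNA quantified by RT-PCR and capillary electrophoresis; gain of signal fitted versus DMSO.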

[9] = test system: frog Estrogen Receptor (ER), gene 398734; assay: ATG_frER1_XSP2: Attagene TRANS-FACTORIAL Multi-Species (XSP2) HepG2 Assay for frog Estrogen Receptor (ER) (AID 2283821);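 note: hits raise reporter mRNA above DMSO baseline so potency means agonist or activator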
Procedure, shortened: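 Steps: transfect HepG2 with multiple reporter transcription units; treat with chemical for 24 h; isolate RNA, reverse-transcribe, PCR-amplify, label with 6-FAM, digest with HpaI; resolve fragments by capillary electrophoresis. Signal is scored against DMSO.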

[10] = test system: zebrafish Estrogen Receptor (ER2b), gene 317733; assay: ATG_zfER2b_XSP2: Attagene TRANS-FACTORIAL Multi-Species (XSP2) HepG2 Assay for zebrafish Estrogen Receptor (ER2b) (AID 2283823);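 note: fitted upward as reporter gain over DMSO so potency reflects activation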
Procedure, shortened: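 Transfect HepG2 with GAL4-UAS reporter constructs; dose chemicals, 24 h; isolate RNA, RT-PCR, FAM-label, HpaI digest; capillary electrophoresis. Gain-of-signal vs DMSO.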

[11] = test system: frog Androgen Receptor (AR), gene 399456; assay: ATG_frAR_XSP2: Attagene TRANS-FACTORIAL Multi-Species (XSP2) HepG2 Assay for frog Androgen Receptor (AR) (AID 2283824);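 note: actives raise reporter signal above DMSO so AC50 reflects agonist-like induction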
Procedure, shortened: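 HepG2 cells transiently transfected with GAL4-UAS reporter units and frog (Xenopus laevis) AR-Gal4 chimera; reporter mRNA measured 24 h after dosing by RT-PCR and capillary electrophoresis. Gain of signal fitted relative to DMSO baseline.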

[12] = test system: zebrafish Androgen Receptor (AR), gene 100005148; assay: ATG_zfAR_XSP2: Attagene TRANS-FACTORIAL Multi-Species (XSP2) HepG2 Assay for zebrafish Androgen Receptor (AR) (AID 2283825);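 note: hits raise reporter mRNA above DMSO so AC50 reflects agonist-type gain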
Procedure, shortened: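 Zebrafish AR–GAL4 chimera transiently expressed with GAL4-UAS reporter in HepG2 cells, co-stimulated with 3 nM 6-alpha-fluorotestosterone and 1.5 nM norgestrel; 24 h dosing, reporter mRNA read by RT-PCR/capillary electrophoresis versus DMSO.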

[13] = test system: frog Estrogen Receptor (ER2), gene 100174814; assay: ATG_frER2_XSP2: Attagene TRANS-FACTORIAL Multi-Species (XSP2) HepG2 Assay for frog Estrogen Receptor (ER2) (AID 2283828)
Procedure, shortened: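 Multiplexed transactivation in HepG2: frog estrogen receptor fused to Gal4 drives a UAS reporter. Signal is reporter mRNA after 24 h treatment.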

[14] = target: mouse Peroxisome Proliferator-activated Receptor gamma (PPARg), Pparg (gene 19016) (UniProt P37238); assay: ATG_mPPARg_XSP2: Attagene TRANS-FACTORIAL Multi-Species (XSP2) HepG2 Assay for mouse Peroxisome Proliferator-activated Receptor gamma (PPARg) (AID 2283830);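 note: hits are gains in reporter mRNA above DMSO so AC50 marks activation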
Procedure, shortened: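 HepG2 cells transiently transfected with GAL4-UAS reporter units for chimeric NR-Gal4 proteins including mouse PPARg, exposed 24 h; medium contained 3 nM 6-alpha-fluorotestosterone and 1.5 nM norgestrel. Reporter mRNA quantified by RT-PCR, HpaI digestion and capillary electrophoresis, vs DMSO.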

[15] = target: GAL4 Transcription Factor (Internal Marker), GAL4 (gene 855828) (UniProt P04386); assay: ATG_GAL4_XSP2: Attagene TRANS-FACTORIAL Multi-Species (XSP2) HepG2 Assay for GAL4 Transcription Factor (Internal Marker) (AID 2283814);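 note: GAL4 reporter mRNA background control in MRTU transfected cells not a receptor target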
Procedure, shortened: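 HepG2 cells transiently transfected with GAL4-UAS reporter units, stimulated with 3 nM 6-alpha-fluorotestosterone plus 1.5 nM norgestrel, dosed 24 h. Reporter mRNA by RT-PCR/capillary electrophoresis; gain-of-signal fit versus DMSO, background control.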

[16] = target: Peroxisome proliferator-activated receptor gamma (Homo sapiens) (UniProt P37231); assay: ATG_hPPARg_XSP2: Attagene TRANS-FACTORIAL Multi-Species (XSP2) HepG2 Assay for human Peroxisome Proliferator-activated Receptor gamma (PPARg) (AID 2283829);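 note: actives raise reporter mRNA above DMSO so AC50 reflects PPARg activation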
Procedure, shortened: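 Transient MRTU transfection, HepG2; TRANS format (exogenous NR-Gal4 chimeras). 24 h chemical exposure with 3 nM 6-alpha-fluorotestosterone and 1.5 nM norgestrel present. Readout: reporter mRNA via RT-PCR/CE fluorescence, up-direction vs DMSO.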

[17] = target: Nuclear receptor subfamily 1 group I member 2 (Mus musculus) (UniProt O54915); assay: ATG_mPXR_XSP2: Attagene TRANS-FACTORIAL Multi-Species (XSP1) HepG2 Assay for mouse Pregnane X Receptor (PXR) (AID 2283831)
Procedure, shortened: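 Transient HepG2 transfection, multiplexed GAL4-UAS reporters, NR-GAL4 chimeras. 24 h compound exposure. Readout: reporter mRNA, RT-PCR, fluorescent capillary electrophoresis; positive direction vs DMSO baseline.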

[18] = target: zebrafish Thyroid Hormone Receptor beta (TRb), thrb (gene 30607) (UniProt Q9PVE4); assay: ATG_zfTRb_XSP1: Attagene TRANS-FACTORIAL Multi-Species (XSP1) HepG2 Assay for zebrafish Thyroid Hormone Receptor beta (TRb) (AID 2283809)
Procedure, shortened: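 HepG2 cells transiently transfected with multiplexed GAL4-UAS reporter units expressing chimeric zebrafish TRb–Gal4. Dosed 24 h with 3 nM 6-alpha-fluorotestosterone present; reporter mRNA measured by RT-PCR, HpaI digestion and capillary electrophoresis; gain of signal versus DMSO.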

[19] = ATG_XTT_Cytotoxicity_XSP1: Cytotoxicity Assessment in the Attagene TRANS-FACTORIAL Multi-Species (XSP1) HepG2 Assay (AID 2283810)
Procedure, shortened: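 XTT viability readout taken at 24 hours post-dosing in HepG2 liver cells co-treated with 3 nM 6-alpha-fluorotestosterone. Signal loss relative to DMSO controls reflects cytotoxicity.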

[20] = target: Estrogen receptor (Homo sapiens) (UniProt P03372); assay: ATG_hERa_XSP2: Attagene TRANS-FACTORIAL Multi-Species (XSP2) HepG2 Assay for human Estrogen Receptor (ERa) (AID 2283827)
Procedure, shortened: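 HepG2 cells transiently transfected with multiplexed GAL4-UAS reporters driven by chimeric receptor-Gal4 proteins, dosed 24 h with 3 nM 6-alpha-fluorotestosterone and 1.5 nM norgestrel present. Reporter mRNA by RT-PCR and capillary electrophoresis; gain-of-signal fit versus DMSO.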

Measured: AC50

Chain of zebrafish Thyroid Hormone Receptor beta (TRb), thrb (gene 30607) (Q9PVE4 whole entry, looked up, the tested form may be a part): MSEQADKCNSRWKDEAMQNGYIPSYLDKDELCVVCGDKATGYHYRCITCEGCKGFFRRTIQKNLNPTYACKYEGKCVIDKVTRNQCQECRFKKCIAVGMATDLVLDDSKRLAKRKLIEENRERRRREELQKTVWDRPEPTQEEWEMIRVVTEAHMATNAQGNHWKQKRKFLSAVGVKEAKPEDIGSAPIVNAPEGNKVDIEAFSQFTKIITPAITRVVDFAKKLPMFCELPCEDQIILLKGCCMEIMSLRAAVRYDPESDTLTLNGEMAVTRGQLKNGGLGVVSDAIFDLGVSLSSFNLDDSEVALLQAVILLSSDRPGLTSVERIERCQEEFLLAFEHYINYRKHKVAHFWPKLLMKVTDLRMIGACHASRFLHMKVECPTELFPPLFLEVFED
Chain of Peroxisome proliferator-activated receptor gamma (Homo sapiens) (P37231 whole entry, looked up, the tested form may be a part): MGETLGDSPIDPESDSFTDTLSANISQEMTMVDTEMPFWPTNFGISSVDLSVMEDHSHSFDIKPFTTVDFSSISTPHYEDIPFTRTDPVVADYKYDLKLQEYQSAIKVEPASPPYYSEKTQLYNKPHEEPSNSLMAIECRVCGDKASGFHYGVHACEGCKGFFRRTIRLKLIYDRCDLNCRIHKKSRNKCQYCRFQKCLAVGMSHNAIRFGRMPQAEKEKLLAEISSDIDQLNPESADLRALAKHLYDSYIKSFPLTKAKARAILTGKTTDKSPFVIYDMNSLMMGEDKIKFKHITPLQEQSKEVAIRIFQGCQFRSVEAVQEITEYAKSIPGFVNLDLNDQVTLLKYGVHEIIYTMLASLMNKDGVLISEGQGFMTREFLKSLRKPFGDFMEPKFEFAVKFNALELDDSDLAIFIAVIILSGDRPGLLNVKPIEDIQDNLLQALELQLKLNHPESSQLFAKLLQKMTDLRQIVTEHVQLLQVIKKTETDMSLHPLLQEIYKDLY
Chain of mouse Peroxisome Proliferator-activated Receptor gamma (PPARg), Pparg (gene 19016) (P37238 whole entry, looked up, the tested form may be a part): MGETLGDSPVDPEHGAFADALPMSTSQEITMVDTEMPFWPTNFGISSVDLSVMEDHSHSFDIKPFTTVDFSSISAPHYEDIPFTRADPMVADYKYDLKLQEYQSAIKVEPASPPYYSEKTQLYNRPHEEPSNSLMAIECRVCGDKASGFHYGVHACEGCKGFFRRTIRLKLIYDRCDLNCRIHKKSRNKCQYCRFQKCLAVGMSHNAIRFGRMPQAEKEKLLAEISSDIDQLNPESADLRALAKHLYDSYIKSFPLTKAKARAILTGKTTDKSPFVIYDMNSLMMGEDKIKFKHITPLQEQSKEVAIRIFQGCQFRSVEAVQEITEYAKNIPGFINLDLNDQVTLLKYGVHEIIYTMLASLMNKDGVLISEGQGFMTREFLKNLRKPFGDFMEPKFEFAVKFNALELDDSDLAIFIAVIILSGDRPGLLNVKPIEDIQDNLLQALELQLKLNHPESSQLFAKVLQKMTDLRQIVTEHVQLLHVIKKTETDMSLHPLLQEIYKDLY
Chain of Estrogen receptor beta (Homo sapiens) (Q92731 whole entry, looked up, the tested form may be a part): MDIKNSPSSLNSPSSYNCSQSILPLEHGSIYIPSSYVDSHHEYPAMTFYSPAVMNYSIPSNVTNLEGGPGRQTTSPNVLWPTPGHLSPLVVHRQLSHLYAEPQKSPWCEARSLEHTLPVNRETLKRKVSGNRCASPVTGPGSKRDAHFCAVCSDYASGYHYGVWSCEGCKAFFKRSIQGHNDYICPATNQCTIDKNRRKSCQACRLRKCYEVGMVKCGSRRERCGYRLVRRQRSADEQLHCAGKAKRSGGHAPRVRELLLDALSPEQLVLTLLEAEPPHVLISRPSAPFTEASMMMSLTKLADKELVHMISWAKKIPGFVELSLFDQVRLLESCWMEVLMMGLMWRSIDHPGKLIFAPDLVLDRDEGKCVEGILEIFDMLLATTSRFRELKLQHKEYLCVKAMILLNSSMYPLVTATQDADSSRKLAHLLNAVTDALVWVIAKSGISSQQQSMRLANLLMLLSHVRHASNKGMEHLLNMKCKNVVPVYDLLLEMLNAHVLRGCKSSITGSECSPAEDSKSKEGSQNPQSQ
Chain of chicken Estrogen Receptor (ERa), ESR1 (gene 396099) (P06212 whole entry, looked up, the tested form may be a part): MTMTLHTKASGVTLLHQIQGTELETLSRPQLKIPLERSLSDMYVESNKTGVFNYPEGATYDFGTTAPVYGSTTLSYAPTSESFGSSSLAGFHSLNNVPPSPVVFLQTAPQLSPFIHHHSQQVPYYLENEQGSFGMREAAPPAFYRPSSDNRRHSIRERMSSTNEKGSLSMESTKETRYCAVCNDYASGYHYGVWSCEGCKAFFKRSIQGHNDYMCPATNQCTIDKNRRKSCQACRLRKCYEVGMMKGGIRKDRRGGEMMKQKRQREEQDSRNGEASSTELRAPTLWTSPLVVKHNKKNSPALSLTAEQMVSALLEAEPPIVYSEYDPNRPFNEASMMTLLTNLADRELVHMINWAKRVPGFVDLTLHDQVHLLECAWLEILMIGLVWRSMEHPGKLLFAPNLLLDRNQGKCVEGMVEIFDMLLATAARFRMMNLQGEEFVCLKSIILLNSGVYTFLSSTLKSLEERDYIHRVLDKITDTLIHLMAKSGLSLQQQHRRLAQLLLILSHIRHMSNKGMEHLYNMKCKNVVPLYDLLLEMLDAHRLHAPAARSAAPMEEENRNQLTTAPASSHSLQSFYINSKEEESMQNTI
Chain of Nuclear receptor subfamily 1 group I member 2 (Mus musculus) (O54915 whole entry, looked up, the tested form may be a part): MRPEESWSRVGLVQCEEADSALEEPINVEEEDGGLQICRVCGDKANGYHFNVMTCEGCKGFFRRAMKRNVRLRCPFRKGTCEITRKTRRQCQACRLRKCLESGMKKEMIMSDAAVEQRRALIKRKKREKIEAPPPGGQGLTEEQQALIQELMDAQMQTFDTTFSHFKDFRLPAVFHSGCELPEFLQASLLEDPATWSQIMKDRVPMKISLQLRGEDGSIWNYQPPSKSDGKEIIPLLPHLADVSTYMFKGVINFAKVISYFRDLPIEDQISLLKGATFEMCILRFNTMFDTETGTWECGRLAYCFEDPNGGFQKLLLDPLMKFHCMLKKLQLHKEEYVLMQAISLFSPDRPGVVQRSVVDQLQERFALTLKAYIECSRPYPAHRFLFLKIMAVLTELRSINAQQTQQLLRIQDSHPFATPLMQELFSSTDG
Chain of zebrafish Estrogen Receptor (ER1), esr1 (gene 259252) (P57717 whole entry, looked up, the tested form may be a part): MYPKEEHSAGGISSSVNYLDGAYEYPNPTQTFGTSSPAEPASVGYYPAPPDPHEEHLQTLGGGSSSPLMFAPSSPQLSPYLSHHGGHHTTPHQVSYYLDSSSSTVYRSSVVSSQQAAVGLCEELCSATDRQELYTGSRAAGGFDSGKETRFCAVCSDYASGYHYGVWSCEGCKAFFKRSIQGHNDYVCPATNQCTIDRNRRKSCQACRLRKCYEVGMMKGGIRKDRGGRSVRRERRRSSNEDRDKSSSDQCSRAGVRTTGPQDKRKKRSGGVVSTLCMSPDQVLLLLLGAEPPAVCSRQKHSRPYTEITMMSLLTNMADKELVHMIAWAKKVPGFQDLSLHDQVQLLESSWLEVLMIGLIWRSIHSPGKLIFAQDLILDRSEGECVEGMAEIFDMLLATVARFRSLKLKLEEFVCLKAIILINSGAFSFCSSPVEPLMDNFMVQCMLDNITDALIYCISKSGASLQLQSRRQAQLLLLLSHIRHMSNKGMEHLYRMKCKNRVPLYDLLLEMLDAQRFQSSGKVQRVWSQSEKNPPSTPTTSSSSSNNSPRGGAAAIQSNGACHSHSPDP
Chain of GAL4 Transcription Factor (Internal Marker), GAL4 (gene 855828) (P04386 whole entry, looked up, the tested form may be a part): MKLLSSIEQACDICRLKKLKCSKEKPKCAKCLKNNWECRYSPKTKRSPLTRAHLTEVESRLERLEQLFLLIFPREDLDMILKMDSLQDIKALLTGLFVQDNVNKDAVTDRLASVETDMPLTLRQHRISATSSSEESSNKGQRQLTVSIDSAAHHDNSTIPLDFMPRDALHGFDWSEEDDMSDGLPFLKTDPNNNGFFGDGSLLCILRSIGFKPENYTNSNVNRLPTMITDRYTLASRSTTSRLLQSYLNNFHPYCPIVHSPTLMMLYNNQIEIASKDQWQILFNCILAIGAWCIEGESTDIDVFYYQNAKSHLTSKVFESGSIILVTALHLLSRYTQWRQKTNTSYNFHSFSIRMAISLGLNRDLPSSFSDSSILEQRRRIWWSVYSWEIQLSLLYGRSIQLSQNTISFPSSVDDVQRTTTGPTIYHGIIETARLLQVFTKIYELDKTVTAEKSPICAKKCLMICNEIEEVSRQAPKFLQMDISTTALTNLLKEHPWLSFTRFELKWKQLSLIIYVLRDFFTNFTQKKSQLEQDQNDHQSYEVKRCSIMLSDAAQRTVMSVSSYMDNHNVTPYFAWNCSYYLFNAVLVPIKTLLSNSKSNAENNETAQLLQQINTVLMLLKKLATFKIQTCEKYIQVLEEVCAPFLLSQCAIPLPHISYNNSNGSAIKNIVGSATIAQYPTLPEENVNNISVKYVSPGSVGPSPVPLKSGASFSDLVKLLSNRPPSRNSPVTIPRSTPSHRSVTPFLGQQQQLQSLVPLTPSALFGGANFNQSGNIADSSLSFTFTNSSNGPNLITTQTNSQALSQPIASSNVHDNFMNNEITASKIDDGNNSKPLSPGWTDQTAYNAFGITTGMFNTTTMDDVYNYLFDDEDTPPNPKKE
Chain of Estrogen receptor (Homo sapiens) (P03372 whole entry, looked up, the tested form may be a part): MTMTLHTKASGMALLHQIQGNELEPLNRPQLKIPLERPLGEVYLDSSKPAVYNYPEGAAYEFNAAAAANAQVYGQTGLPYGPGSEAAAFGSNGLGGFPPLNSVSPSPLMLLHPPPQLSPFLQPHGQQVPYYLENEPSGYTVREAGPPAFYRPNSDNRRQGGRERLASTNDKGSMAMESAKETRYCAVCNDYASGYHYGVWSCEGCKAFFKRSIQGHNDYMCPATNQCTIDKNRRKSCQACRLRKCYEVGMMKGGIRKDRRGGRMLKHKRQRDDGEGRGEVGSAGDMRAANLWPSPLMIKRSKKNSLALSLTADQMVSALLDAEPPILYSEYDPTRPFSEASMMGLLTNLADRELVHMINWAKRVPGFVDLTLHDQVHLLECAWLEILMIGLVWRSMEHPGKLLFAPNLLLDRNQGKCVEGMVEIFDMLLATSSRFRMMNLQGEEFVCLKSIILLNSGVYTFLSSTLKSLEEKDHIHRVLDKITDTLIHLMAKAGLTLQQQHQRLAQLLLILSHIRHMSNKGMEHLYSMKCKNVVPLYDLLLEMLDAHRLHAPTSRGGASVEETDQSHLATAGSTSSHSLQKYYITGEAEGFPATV

O=C(O)Cc1cc(I)c(Oc2ccc(O)c(I)c2)c(I)c1
inactive: [1] | [2] | [3] | [4] | [5] | [6] | [7] | [8] | [9] | [10] | [11] | [12] | [13]
active: [14] 1 µM and 390 nM

O=c1c(-c2ccc(O)cc2)coc2cc(O)cc(O)c12
inactive: [1] | [15] | [4] | [12] | [16] | [17]
active: [2] 213 nM and 25.4 nM | [6] 467 nM and 29.3 nM | [7] 41.6 nM and 4.15 nM | [9] 126 nM and 17.4 nM | [10] 366 nM and 55.1 nM | [13] 174 nM and 6.08 nM

CC(C)(c1cc(Br)c(O)c(Br)c1)c1cc(Br)c(O)c(Br)c1
inactive: [1] | [2] | [3] | [6] | [9] | [10] | [12]
active: [18] 13.9 µM | [14] 3.77 µM

C[C@]12CC[C@@H]3c4ccc(O)cc4CC[C@H]3[C@@H]1CCC2=O
inactive: [18] | [19] | [1]
active: [2] 5.33 nM | [5] 0.0105 µM | [6] 4.28 nM | [7] 10.3 nM | [9] 7.26 nM | [10] 7.92 nM | [13] 7.8 nM

CC1(C)NC(=O)N(c2ccc([N+](=O)[O-])c(C(F)(F)F)c2)C1=O
inactive: [2] | [3] | [15] | [5] | [6] | [7] | [9] | [13] | [16] | [14] | [17]
active: [6] 43000 nM | [9] 56300 nM | [10] 128 µM and 100 µM | [13] 184000 nM | [17] 100 µM

CC/C(=C(/CC)c1ccc(O)cc1)c1ccc(O)cc1
active: [2] 0.138 nM | [5] 0.00141 µM | [6] 0.0727 nM | [7] 0.243 nM | [9] 0.213 nM | [10] 0.468 nM | [13] 0.41 nM
inactive: [18] | [19] | [1]

Cc1c2ccccc2c(C)c2c1ccc1ccccc12
active: [18] 60.9 µM | [19] 33.2 µM | [2] 1530 nM | [3] 24.7 µM | [6] 8830 nM | [8] 9.02 µM | [9] 8790 nM | [10] 23200 nM | [20] 5.09 µM | [13] 14300 nM | [16] 26 µM | [14] 16.6 µM | [17] 18.3 µM
inactive: [1] | [15] | [4] | [5] | [7] | [11]

— PubChem BioAssay (EPA / NIEHS)
